Results taken from PubChem BioAssay (NCATS).
Inconclusive results are not listed. For some assays here: Measured potencies and affinities stand elsewhere. Activity calls are given as the source filed them. Unless noted, no rule for the calls is given here.

Columns and labels:
[1] = Ebola virus entry assay, green fluorescence channel
[2] = Ebola virus entry assay, blue channel fluorescence
[3] = Ebola virus entry assay, ratio channel
[4] = Ebola virus entry assay, reporter ratio channel; Channel type: primary
[5] = Ebola virus entry assay, blue channel (ratio component)
[6] = qHTS assay for measurement of the activity of small molecule inhibitors on Zika virus induced Caspase-3 activity in human iPSC derived neural progenitor cells (hNPCs) (AID 1224857; active = well fitted inhibition curve with a large enough effect; also: % of control where 0% means no effect; nearly all actives have a fitted effect of over 65% in size); settings: hNPCs ZIKV-induced caspase-3/7, Caspase-Glo luminescence, 6 h; series mostly up to 45.7 µM
Summary of the method: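 In medium with heparin 2 ug/ml and cyclopamine 2 uM, hNPCs (350 cells/well) received compound for one hour and then Zika virus at 2 FFU/cell; caspase activity was measured by Caspase-Glo 3/7 luminescence 6 h post-infection.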

[7] = qHTS assay for measurement of the activity of small molecule inhibitors on Zika virus induced Caspase-3 activity in human astrocytoma cells (AID 1224859; active = well fitted inhibition curve with a large enough effect;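 also: plate controls were ZIKV-infected untreated cells for no effect and uninfected cells for full effect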); settings: SNB-19 ZIKV-induced caspase-3/7, luminescence, 6 h; series mostly up to 45.7 µM
Summary of the method: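 A cell-based luminescent caspase-3/7 assay used SNB-19 cells infected with ZIKV (2 FFU/cell) for 6 h following 1 h compound pretreatment.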
For efficacy in this document: 0% is about no effect.

c1ccc(CNCCNCc2ccccc2)cc1
active: AC50 [4] 25.1 µM
inactive: efficacy [1] 55.2% | outcome [2] | outcome [3] | outcome [5]

CCNC(=O)NCCCOc1cccc(CN2CCCCC2)c1
inactive: efficacy [1] 42.2% | outcome [2] | outcome [3] | outcome [4] | outcome [5]

Oc1ccc(/C=C/c2cc(O)cc(O)c2)cc1
inactive: efficacy [1] 48.9% | outcome [2] | outcome [3] | outcome [4] | outcome [5]

CCCCC(=O)O[C@]1(C(=O)CO)CC[C@H]2[C@@H]3CCC4=CC(=O)CC[C@]4(C)[C@H]3[C@@H](O)C[C@@]21C
inactive: efficacy [1] 66.7% | outcome [2] | outcome [3] | outcome [4] | outcome [5]

CCC(=O)O[C@]1(C(=O)COC)[C@@H](C)C[C@H]2[C@@H]3CCC4=CC(=O)C=C[C@]4(C)C3(F)[C@@H](O)C[C@@]21C (stereo partly specified)
inactive: efficacy [1] 67.5% | outcome [2] | outcome [4] | outcome [5]
active: AC50 [3] 7.94 µM

CCCCCOc1ccccc1/C(=C\SC)n1ccnc1
inactive: efficacy [1] 106% | outcome [2] | outcome [3] | outcome [4] | outcome [5]

CC1(C)O[C@@H]2C[C@H]3[C@@H]4C[C@H](F)C5=CC(=O)C=C[C@]5(C)[C@H]4[C@@H](O)C[C@]3(C)[C@]2(C(=O)CO)O1
inactive: efficacy [1] 79.9% | outcome [2] | outcome [3] | outcome [4] | outcome [5]

CC(=O)[C@@]1(O)CC[C@H]2[C@@H]3C[C@H](C)C4=CC(=O)CC[C@]4(C)[C@H]3CC[C@@]21C
inactive: efficacy [1] 52.6% | outcome [2] | outcome [3] | outcome [4] | outcome [5]

CC(N)C(=O)OC(C)(C)Cc1ccc(Cl)cc1 (stereo unspecified)
inactive: efficacy [1] 77% | Potency [6]
active: AC50 [2] 15.8 µM | AC50 [3] 14.1 µM | AC50 [4] 14.1 µM

C[C@@H]1CCN(C(=O)[C@H](CCCN=C(N)N)NS(=O)(=O)c2cccc3c2NC[C@H](C)C3)[C@@H](C(=O)O)C1
inactive: efficacy [1] -39.7% | outcome [2] | outcome [3] | outcome [4] | outcome [5]

CCOP(=S)(OCC)O/N=C(\C#N)c1ccccc1
inactive: efficacy [1] -42.7% | outcome [2] | outcome [3] | outcome [4] | outcome [5] | Potency [6] | outcome [7]

C[C@]12CC[C@H]3[C@@H](CCC4=CC(=O)CC[C@@]43C)[C@@H]1CC[C@@H]2C(=O)CO
inactive: efficacy [1] 61.9% | outcome [2] | outcome [3] | outcome [4] | outcome [5]

CNC[C@H](O)c1ccc(O)c(O)c1
inactive: efficacy [1] 27.1% | outcome [2] | outcome [3] | outcome [4] | outcome [5]

C#C[C@]1(O)C=C[C@H]2[C@@H]3CCC4=CC(=O)CC[C@@H]4[C@H]3CC[C@@]21CC
inactive: efficacy [1] 51.7% | outcome [2] | outcome [3] | outcome [4] | outcome [5] | Potency [6] | outcome [7]

Clc1ccc(CSC(Cn2ccnc2)c2ccc(Cl)cc2Cl)cc1 (stereo unspecified)
active: AC50 [2] 5.62 µM | AC50 [3] 4.47 µM | AC50 [4] 4.47 µM
inactive: efficacy [1] -183% | Potency [6] | outcome [7]

C[C@]12CCC(=O)C=C1CC[C@@H]1[C@@H]2CC[C@@]2(C)[C@H]1CC[C@]2(O)C(=O)CO
inactive: efficacy [1] 55.8% | outcome [2] | outcome [3] | outcome [4] | outcome [5]

O=C(CCCN1CCN(c2ccccn2)CC1)c1ccc(F)cc1
inactive: efficacy [1] 28.5% | outcome [2] | outcome [3] | outcome [4] | outcome [5]

O=C(CS)Nc1ccccc1
active: AC50 [4] 25.1 µM
inactive: efficacy [1] 30.5% | outcome [2] | outcome [3] | outcome [5]

Cc1ccc([N+](=O)[O-])[c]2c1[O][Hg]2
active: AC50 [2] 1.78 µM | AC50 [3] 0.708 µM | AC50 [4] 0.708 µM
inactive: efficacy [1] -177% | Potency [6]

COP(=S)(OC)Oc1ccc(S(N)(=O)=O)cc1
inactive: efficacy [1] -39.4% | outcome [2] | outcome [3] | outcome [4] | outcome [5] | Potency [6] | outcome [7]

CC(=O)OCC(=O)[C@@]12N=C(C)O[C@@H]1C[C@H]1[C@@H]3CCC4=CC(=O)C=C[C@]4(C)[C@H]3[C@@H](O)C[C@@]12C
inactive: efficacy [1] 27% | outcome [2] | outcome [3] | outcome [4] | outcome [5]

COC(=O)Nc1nc2ccc(Sc3ccccc3)cc2[nH]1
inactive: efficacy [1] 73.8% | outcome [2] | outcome [5]
active: AC50 [3] 4.47 µM | AC50 [4] 4.47 µM

O=C(NCC1CN(c2ccc(N3CCOCC3=O)cc2)C(=O)O1)c1ccc(Cl)s1 (stereo unspecified)
inactive: efficacy [1] 23% | outcome [2] | outcome [3] | outcome [4] | outcome [5]

C[C@@H]1C[C@H]2[C@@H]3CCC4=CC(=O)C=C[C@]4(C)[C@@]3(F)[C@@H](O)C[C@]2(C)[C@@]1(O)C(=O)COC(=O)c1ccncc1
active: AC50 [4] 39.8 µM
inactive: efficacy [1] 33.7% | outcome [2] | outcome [3] | outcome [5]

CC[C@H]1C[C@H]2[C@@H]3CCC4=CC(=O)CC[C@@H]4[C@H]3CC[C@]2(C)[C@H]1O
inactive: efficacy [1] 63.1% | outcome [2] | outcome [5] | Potency [6] | outcome [7]
active: AC50 [3] 15.8 µM | AC50 [4] 15.8 µM

NS(=O)(=O)c1ccc(N2CCCCS2(=O)=O)cc1
inactive: efficacy [1] -36.2% | outcome [2] | outcome [3] | outcome [4] | outcome [5]

CN(C(=O)CCCOc1ccc2[nH]c(=O)ccc2c1)C1CCCCC1
inactive: efficacy [1] 72.6% | outcome [2] | outcome [3] | outcome [4] | outcome [5]

COc1ccc(-c2nc3ccc(C4=NNC(=O)CC4C)cc3[nH]2)cc1 (stereo unspecified)
inactive: efficacy [1] 23.5% | outcome [2] | outcome [5]
active: AC50 [3] 14.1 µM | AC50 [4] 14.1 µM

C[C@@H]1CC[C@H]2[C@@H](C)C(=O)O[C@@H]3O[C@@]4(C)CC[C@@H]1[C@]32OO4
inactive: efficacy [1] 76.3% | outcome [2] | outcome [3] | outcome [4] | outcome [5] | Potency [6] | outcome [7]

CC1=C(C)C(=O)C(CCCCC#CCCCC#CCO)=C(C)C1=O
inactive: efficacy [1] 49.4% | outcome [2] | outcome [3] | outcome [4] | outcome [5]

C=CCNc1nc(NCC=C)nc(N2CCN(C(c3ccc(F)cc3)c3ccc(F)cc3)CC2)n1
inactive: efficacy [1] 31% | outcome [2] | outcome [3] | outcome [4] | outcome [5]

CCOC(C(=O)OCCN(C)C)(c1ccccc1)c1ccccc1
inactive: efficacy [1] 59.7% | Potency [6] | outcome [7]
active: AC50 [2] 22.4 µM | AC50 [3] 25.1 µM | AC50 [4] 25.1 µM

CC(=O)N(CC(=O)N(C)C)c1ccccc1
inactive: efficacy [1] 35.3% | outcome [2] | outcome [3] | outcome [4] | outcome [5]

COC(=O)c1nc(Cl)c(Cl)nc1N
inactive: efficacy [1] 66.4% | outcome [2] | outcome [5]
active: AC50 [3] 4.47 µM | AC50 [4] 4.47 µM

Cc1nc2ccccc2c(=O)n1-c1ccccc1Cl
active: AC50 [3] 20 µM | AC50 [4] 20 µM
inactive: efficacy [1] 30.7% | outcome [2] | outcome [5] | Potency [6] | outcome [7]

CCN(CC)CC(=O)Nc1c(C)cccc1C(=O)OC
inactive: efficacy [1] 26% | outcome [2] | outcome [3] | outcome [4] | outcome [5]

C[C@H](CN1CCOCC1)C(C(=O)N1CCCC1)(c1ccccc1)c1ccccc1
active: AC50 [2] 35.5 µM | AC50 [4] 44.7 µM
inactive: efficacy [1] 92.9% | outcome [3] | Potency [6] | outcome [7]

CCC1(c2cccc(O)c2)CCCCN(C)C1 (stereo unspecified)
inactive: efficacy [1] 34.9% | outcome [3] | Potency [6] | outcome [7]
active: AC50 [2] 20 µM | AC50 [4] 39.8 µM

O=C1CN2CCOC2(c2ccccc2Cl)c2cc(Cl)ccc2N1 (stereo unspecified)
inactive: efficacy [1] 46.2% | outcome [2] | outcome [3] | outcome [4] | Potency [6] | outcome [7]

COc1cc(CC(C)N)c(OC)cc1Br (stereo unspecified)
inactive: efficacy [1] 80.6% | outcome [3] | Potency [6] | outcome [7]
active: AC50 [2] 31.6 µM | AC50 [4] 39.8 µM

CN1CCC(N(Cc2ccccc2)c2ccccc2)CC1
inactive: efficacy [1] 45.7% | Potency [6] | outcome [7]
active: AC50 [2] 7.08 µM | AC50 [3] 4.47 µM | AC50 [4] 4.47 µM

C=CCN1CC[C@]23CCCC[C@H]2[C@H]1Cc1ccc(O)cc13
inactive: efficacy [1] 55.2% | outcome [3] | Potency [6] | outcome [7]
active: AC50 [2] 39.8 µM | AC50 [4] 39.8 µM

COc1cc(C[C@@H](C)N)c(OC)cc1C
inactive: efficacy [1] 32.9% | outcome [3] | Potency [6] | outcome [7]
active: AC50 [2] 35.5 µM | AC50 [4] 35.5 µM

C=CC[C@]1(O)CC[C@H]2[C@@H]3CCC4=CC(=O)CCC4=C3C=C[C@@]21C
active: AC50 [2] 28.2 µM | AC50 [4] 35.5 µM
inactive: efficacy [1] 89.4% | outcome [3] | Potency [6] | outcome [7]

CCc1ccc(C2CCNCC2)cc1
active: AC50 [2] 25.1 µM | AC50 [4] 31.6 µM
inactive: efficacy [1] 65.4% | outcome [3] | Potency [6] | outcome [7]

CN1C2CCC(C)(C)C1CC(OC(=O)C(O)(c1cccs1)c1cccs1)C2 (stereo unspecified)
inactive: efficacy [1] 75.5% | Potency [6] | outcome [7]
active: AC50 [2] 20 µM | AC50 [3] 15.8 µM | AC50 [4] 15.8 µM

OC(c1ccccc1)(c1ccccc1)C1CCNCC1
inactive: efficacy [1] 37.5% | Potency [6] | outcome [7]
active: AC50 [2] 20 µM | AC50 [3] 15.8 µM | AC50 [4] 15.8 µM

CCN(CC)CCOC(=O)C(C)(c1ccccc1)c1ccccc1
inactive: efficacy [1] 52.6% | Potency [6] | outcome [7]
active: AC50 [2] 8.91 µM | AC50 [3] 10 µM | AC50 [4] 10 µM
